From PubChem BioAssay (NCATS)
Inconclusive results are not listed. Calls of active or inactive are those of the source. Calls come from the whole dose curve; as a rule, active = well fitted curve in the direction sought with a large enough effect; inconclusive = small, poorly fitted or top-dose-only effect, or another doubt; inactive = no such curve, though single readings can be large; an effect the other way counts as inactive or inconclusive.

What was measured:
[1] = Quantitative High-Throughput drug screen in 47 multiple myeloma cell lines against the NCATS MIPE library collection: AMO1_DSMZ cell viability assay (AID 1918927; note: nearly all actives have a fitted effect of over 30% in size)
Method in brief: (§1)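 Viability readout: CellTiter-Glo luminescence following 5 min room-temperature incubation with reagent. Prior exposure: 48 h, 37C, humidified 5% CO2, 500 cells per well.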

[2] = Quantitative High-Throughput drug screen in 47 multiple myeloma cell lines against the NCATS MIPE library collection: ARP1_JJKsccF8 cell viability assay (AID 1918928; note: nearly all actives have a fitted effect of over 40% in size)
Method in brief: (§2)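 Here, 48 h treatment with MIPE 4.0 agents at 37 °C preceded an ATP luminescence read. Plating density was 500 cells per well.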

[3] = Quantitative High-Throughput drug screen in 47 multiple myeloma cell lines against the NCATS MIPE library collection: Karpas620_DSMZ cell viability assay (AID 1918959); note: nearly all actives have a fitted effect of over 30% in size
Method in brief: as §1

[4] = Quantitative High-Throughput drug screen in 47 multiple myeloma cell lines against the NCATS MIPE library collection: KMM1_JCRB cell viability assay (AID 1918960); note: nearly all actives have a fitted effect of over 30% in size;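 for viability (% of DMSO): 100% = DMSO-treated cells and 0% = medium-only wells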
Method in brief: as §2

[5] = Quantitative High-Throughput drug screen in 47 multiple myeloma cell lines against the NCATS MIPE library collection: Karpas417_ECACC cell viability assay (AID 1918961); conditions: Karpas417 myeloma viability, CellTiter-Glo ATP luminescence, 48 h; viability (% of DMSO): at 45.8 µM (top of the series)
Method in brief: (§3)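 Approved and investigational drugs from MIPE 4.0 were added by pin tool to 500 cells per well. After 48 hours at 37C, ATP-based CellTiter-Glo luminescence indicated remaining viability.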

[6] = Quantitative High-Throughput drug screen in 47 multiple myeloma cell lines against the NCATS MIPE library collection: JIM1_ECACC cell viability assay (AID 1918964)
Method in brief: as §1

[7] = Quantitative High-Throughput drug screen in 47 multiple myeloma cell lines against the NCATS MIPE library collection: H1112_PLB cell viability assay (AID 1918967; note: nearly all actives have a fitted effect of over 30% in size)
Method in brief: as §1

[8] = Quantitative High-Throughput drug screen in 47 multiple myeloma cell lines against the NCATS MIPE library collection: Karpas25_ECACC cell viability assay (AID 1918968; note: nearly all actives have a fitted effect of over 35% in size)
Method in brief: as §1

[9] = Quantitative High-Throughput drug screen in 47 multiple myeloma cell lines against the NCATS MIPE library collection: KMS12PE_JCRB cell viability assay (AID 1918972); note: nearly all actives have a fitted effect of over 30% in size
Method in brief: as §3

[10] = Quantitative High-Throughput drug screen in 47 multiple myeloma cell lines against the NCATS MIPE library collection: MOLP8_DSMZ cell viability assay (AID 1918977); note: nearly all actives have a fitted effect of over 45% in size
Method in brief: (§4)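 MIPE 4.0 approved/investigational drugs; 500 cells/well; 48 h 37 °C humidified 5% CO2; CTG luminescence readout; DMSO = 100%, media = 0% viability.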

[11] = Quantitative High-Throughput drug screen in 47 multiple myeloma cell lines against the NCATS MIPE library collection: MM1R_ATCC cell viability assay (AID 1918981); note: nearly all actives have a fitted effect of over 35% in size
Method in brief: as §4

[12] = Quantitative High-Throughput drug screen in 47 multiple myeloma cell lines against the NCATS MIPE library collection: ARD_JJKsccE7 cell viability assay (AID 1918929)
Method in brief: as §1

[13] = Quantitative High-Throughput drug screen in 47 multiple myeloma cell lines against the NCATS MIPE library collection: JIM3_ECACC cell viability assay (AID 1918963; note: nearly all actives have a fitted effect of over 35% in size)
Method in brief: as §1

[14] = Quantitative High-Throughput drug screen in 47 multiple myeloma cell lines against the NCATS MIPE library collection: MM1S_ATCC cell viability assay (AID 1918980); note: nearly all actives have a fitted effect of over 45% in size
Method in brief: as §4

[15] = Quantitative High-Throughput drug screen in 47 multiple myeloma cell lines against the NCATS MIPE library collection: KHM11_PLB cell viability assay (AID 1918962); note: nearly all actives have a fitted effect of over 35% in size
Method in brief: as §1

[16] = Quantitative High-Throughput drug screen in 47 multiple myeloma cell lines against the NCATS MIPE library collection: JJN3_DSMZ cell viability assay (AID 1918966; note: nearly all actives have a fitted effect of over 50% in size)
Method in brief: as §1

[17] = Quantitative High-Throughput drug screen in 47 multiple myeloma cell lines against the NCATS MIPE library collection: KMS12BM_JCRB cell viability assay (AID 1918971); note: nearly all actives have a fitted effect of over 35% in size
Method in brief: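 Luminescent ATP measurement with CellTiter-Glo gives viability, scaled between DMSO-only wells (100%) and media-only wells (0%). Cells, 500 per well, faced library compounds for 48 hours at 37C.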

[18] = Quantitative High-Throughput drug screen in 47 multiple myeloma cell lines against the NCATS MIPE library collection: MMM1_PLB cell viability assay (AID 1918976); conditions: MMM1 myeloma cells viability, CellTiter-Glo, 48 h; note: nearly all actives have a fitted effect of over 35% in size
Method in brief: as §4

[19] = Quantitative High-Throughput drug screen in 47 multiple myeloma cell lines against the NCATS MIPE library collection: KMS21BM_JCRB cell viability assay (AID 1918974)
Method in brief: as §1

[20] = Quantitative High-Throughput drug screen in 47 multiple myeloma cell lines against the NCATS MIPE library collection: KMS20_JCRB cell viability assay (AID 1918973); note: nearly all actives have a fitted effect of over 45% in size
Method in brief: as §1
Potency is the fitted concentration of half-maximal effect.

CCCC(C)(COC(N)=O)COC(=O)NC(C)C (stereo not given)
active: viability (% of DMSO) [5] 64.9%
inactive: Potency [1] | Potency [2] | Potency [3] | Potency [4] | Potency [6] | Potency [7] | Potency [8] | Potency [9] | Potency [10] | Potency [11]

O=C(O)C(=O)c1cn(Cc2ccccc2)c2ccc(-c3ccc(OC(F)(F)F)cc3)cc12
active: Potency [13] 18700 nM | Potency [7] 14800 nM | Potency [8] 16600 nM | Potency [9] 7430 nM | Potency [14] 23500 nM
inactive: Potency [1] | Potency [2] | Potency [12] | Potency [3] | Potency [4] | Potency [6] | Potency [11]

COC[C@H]1OC(=O)c2coc3c2[C@@]1(C)C1=C(C3=O)C2CCC(=O)[C@@]2(C)C[C@H]1OC(C)=O (stereo not given in full)
active: Potency [1] 8330 nM | Potency [2] 1480 nM | Potency [12] 14800 nM | Potency [3] 4690 nM | Potency [4] 7430 nM | Potency [15] 3320 nM | Potency [13] 4690 nM | Potency [6] 8330 nM | Potency [16] 10500 nM | Potency [7] 2640 nM | Potency [8] 526 nM | Potency [17] 10500 nM | Potency [9] 16600 nM | Potency [18] 2640 nM | Potency [10] 1320 nM | Potency [14] 14800 nM | Potency [11] 1180 nM

CNC(=O)N1N=C(c2ccc(N)cc2)c2cc3c(cc2CC1C)OCO3 (stereo not given)
active: Potency [1] 1870 nM | Potency [12] 2350 nM | Potency [5] 1870 nM | Potency [15] 2960 nM | Potency [13] 4690 nM | Potency [16] 1320 nM | Potency [8] 9350 nM | Potency [9] 2350 nM | Potency [19] 1480 nM | Potency [18] 14800 nM | Potency [14] 16600 nM
inactive: Potency [7]

CN(C)[C@@H]1C(=O)C(C(N)=O)=C(O)[C@@]2(O)C(=O)C3=C(O)c4c(O)cccc4[C@@](C)(O)[C@H]3C[C@@H]12
inactive: Potency [1] | Potency [12] | Potency [3] | Potency [4] | Potency [5] | Potency [15] | Potency [6] | Potency [7] | Potency [8] | Potency [9] | Potency [10]
active: Potency [2] 16600 nM | Potency [17] 4180 nM | Potency [18] 8330 nM

COc1ccc(C(CN(C)C)C2(O)CCCCC2)cc1 (stereo not given)
inactive: Potency [2] | Potency [12] | Potency [3] | Potency [13] | Potency [6] | Potency [8] | Potency [17] | Potency [10] | Potency [11]

O=c1[nH]c2ccccc2n1CCCN1CCC(n2c(=O)[nH]c3cc(Cl)ccc32)CC1
active: Potency [3] 20900 nM | Potency [8] 37.2 nM | Potency [9] 18700 nM | Potency [19] 118 nM | Potency [14] 41.8 nM
inactive: Potency [15] | Potency [13] | Potency [16] | Potency [10] | Potency [11]

Cc1sc2c(c1C)C(c1ccc(Cl)cc1)=N[C@@H](CC(=O)OC(C)(C)C)c1nnc(C)n1-2
active: Potency [1] 83.3 nM | Potency [2] 209 nM | Potency [12] 41.8 nM | Potency [3] 132 nM | Potency [4] 66.2 nM | Potency [15] 8.3 nM | Potency [13] 1660 nM | Potency [16] 296 nM | Potency [7] 6620 nM | Potency [8] 526 nM | Potency [17] 187 nM | Potency [9] 29.6 nM | Potency [20] 1180 nM | Potency [18] 1050 nM | Potency [14] 1320 nM | Potency [11] 332 nM

CNCC(O)c1ccc(O)cc1 (stereo not given)
active: viability (% of DMSO) [5] 80.8% | Potency [14] 14800 nM | Potency [11] 4180 nM
inactive: Potency [1] | Potency [2] | Potency [12] | Potency [3] | Potency [15] | Potency [13] | Potency [6] | Potency [7] | Potency [17] | Potency [9] | Potency [10]

CN(C)CCN(C)CCc1ccc(Cl)c(Cl)c1
inactive: Potency [2] | Potency [12] | Potency [3] | Potency [4] | Potency [13] | Potency [16] | Potency [7] | Potency [17] | Potency [20] | Potency [11]
active: Potency [1] 20900 nM | Potency [9] 23500 nM

CN1CCN(C(=O)O[C@H]2c3nccnc3C(=O)N2c2ccc(Cl)cn2)CC1
inactive: Potency [1] | Potency [3] | Potency [4] | Potency [15] | Potency [13] | Potency [6] | Potency [7] | Potency [8] | Potency [9] | Potency [14] | Potency [11]

C[C@@H]1O[C@@H](O[C@H]2C[C@@H](O)[C@]3(CO)[C@H]4[C@H](O)C[C@]5(C)[C@@H](C6=CC(=O)OC6)CC[C@]5(O)[C@@H]4CC[C@]3(O)C2)[C@H](O)[C@H](O)[C@H]1O
active: Potency [1] 9.3 nM | Potency [2] 41.8 nM | Potency [12] 14.8 nM | Potency [3] 37.2 nM | Potency [15] 37.2 nM | Potency [13] 41.8 nM | Potency [6] 13.2 nM | Potency [16] 105 nM | Potency [7] 83.3 nM | Potency [8] 37.2 nM | Potency [17] 66.2 nM | Potency [9] 10.5 nM | Potency [20] 23.5 nM | Potency [14] 59 nM | Potency [11] 52.6 nM

O=C1CC[C@@]2(O)[C@H]3Cc4ccc(O)c5c4[C@@]2(CCN3CC2CC2)[C@H]1O5
inactive: Potency [2] | Potency [12] | Potency [3] | Potency [4] | Potency [5] | Potency [13] | Potency [6] | Potency [7] | Potency [8] | Potency [9] | Potency [14]

CNC(=O)c1ccc(N2C(=S)N(c3ccc(C#N)c(C(F)(F)F)c3)C(=O)C23CCC3)cc1F
active: Potency [1] 2640 nM | Potency [12] 16600 nM | Potency [3] 18700 nM | Potency [4] 16600 nM | Potency [15] 33200 nM | Potency [13] 23500 nM | Potency [7] 3720 nM | Potency [8] 2960 nM | Potency [20] 8330 nM | Potency [14] 1050 nM | Potency [11] 13200 nM
inactive: Potency [2]

NCC1(CC(=O)O)CCCCC1
inactive: Potency [1] | Potency [2] | Potency [12] | Potency [3] | Potency [4] | Potency [13] | Potency [16] | Potency [7] | Potency [8] | Potency [17] | Potency [9] | Potency [14]

Cc1cccc(C)c1NC(=O)CN1CCCC1=O
inactive: Potency [2] | Potency [12] | Potency [3] | Potency [4] | Potency [15] | Potency [13] | Potency [7] | Potency [8] | Potency [17] | Potency [9] | Potency [11]
active: Potency [14] 235 nM

O=P1(NCCCl)OCCCN1CCCl (stereo not given)
inactive: Potency [10]
active: Potency [1] 5900 nM | Potency [13] 20900 nM | Potency [19] 7430 nM

CC(O)(CS(=O)(=O)c1ccc(F)cc1)C(=O)Nc1ccc(C#N)c(C(F)(F)F)c1 (stereo not given)
active: Potency [1] 662 nM | Potency [12] 1660 nM | Potency [3] 2090 nM | Potency [4] 2640 nM | Potency [5] 372 nM | Potency [15] 1870 nM | Potency [13] 2960 nM | Potency [6] 4180 nM | Potency [16] 4690 nM | Potency [7] 235 nM | Potency [8] 264 nM | Potency [17] 23500 nM | Potency [9] 1660 nM | Potency [20] 935 nM | Potency [14] 132 nM | Potency [11] 1050 nM
